In all, about 5,300 compounds were measured (“PER2::LUC luminescence relative to vehicle control”: median about 0.96, highest 2% from about 1.3 on). The sample holds the highest values, similar compounds and a random draw of the others, so the mix is not that of the screen.
Test system: mPer2Luc MEF
Assay: PER2::LUC luminescence relative to vehicle control (fold of vehicle); higher = higher PER2::LUC reporter signal
Conditions: 10 µM
Method in brief: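 In 384-well plates, ~3000 mPer2Luc reporter mouse embryonic fibroblasts per well were cultured in DMEM with 10% FBS at 37 °C and 5% CO2 for 48 h before compounds from commercial libraries were added at 10 μM. ONE-Glo luciferase readings were taken 24 h and 30 h after treatment. Each value is PER2::LUC luminescence given as fold of vehicle control.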

| SMILES | PER2::LUC luminescence (time after treatment 24 h) | PER2::LUC luminescence (time after treatment 30 h) |
| --- | --- | --- |
| C[C@@H]1OC(=O)[C@H]2C[C@H]3CCCC[C@@H]3[C@@H](/C=C/[C@H]3CCC[C@H](C)N3C)[C@@H]12 | 0.807 | 0.884 |
| CC1=C[C@]23C(=O)[C@@H](C=C(CO)[C@@H](O)[C@]2(O)[C@H]1O)[C@H]1[C@@H](C[C@H]3C)C1(C)C | 0.981 | 0.957 |
| Cc1ncc(C[n+]2csc(CCO)c2C)c(=O)[nH]1 | 1.01 | 0.895 |
| C=CCN1CC[C@@]2(C)c3cc(O)ccc3C[C@@H]1C2C (single isomer, unassigned; (+)) | 0.969 | 0.939 |
| NCC(CC(=O)O)c1ccc(Cl)s1 (racemic) | 1.04 | 0.985 |
| CCN(CC)C(=O)NC1CC2c3cccc4[nH]cc(c34)CC2N(C)C1 (configuration not stated) | 0.846 | 0.986 |
| COC1=CC(=O)O[C@@H](/C=C/c2ccc3c(c2)OCO3)C1 | 0.149 | 0.152 |
| COc1ccc(C(C)(C)C)cc1CN[C@H]1C2CCN(CC2)[C@H]1C(c1ccccc1)c1ccccc1 | 0.868 | 0.939 |
| NCCc1ccccc1 | 1.03 | 1.04 |
| CC(=O)OC12CC(C)C3(O)C4C=C(C)C(=O)[C@@]4(O)CC(CO)=C[C@H]3C1C2(C)C (some centres not stated) | 1.15 | 0.967 |
| COC(N)=O | 1.07 | 1.01 |
| NCCc1c[nH]c2ccc(O)cc12 | 0.925 | 0.97 |
| CC(=O)OCC1=C[C@H]2[C@@H]3C(C)(C)[C@]3(OC(=O)Cc3ccccc3)C[C@@H](C)[C@]2(O)[C@@H]2C=C(C)C(=O)[C@@]2(O)C1 | 1.21 | 1.09 |
| COc1ccc(O)c(C(C)(C)C)c1.COc1ccc(O)cc1C(C)(C)C | 0.868 | 1.18 |
| COC1=CC(=O)O[C@@H](/C=C/c2ccccc2)C1 | 1.28 | 1.35 |
| O=C(O)CF | 1.08 | 1.08 |
| COc1c2c3c4c(c(OC)c(=O)c5c(O)cc(OC)c(c6c(OC)cc(O)c(c1=O)c63)c54)[C@@H](C(C)=O)[C@@](C)(O)C2 | 1.14 | 1.06 |
| NCCc1ccccn1 | 0.99 | 1.45 |
| O=[N+]([O-])c1cc([As](=O)(O)O)ccc1O | 1.08 | 1.54 |
| CC[C@H](C)[C@@H]([C@@H](CC(=O)N1CCC[C@H]1[C@H](OC)[C@@H](C)C(=O)N[C@H](C)[C@@H](O)c1ccccc1)OC)N(C)C(=O)[C@@H](NC(=O)[C@@H](NC)C(C)C)C(C)C | 0.378 | 0.38 |
| CCCN1C[C@H](C)N([C@H](c2ccc(C(=O)N(CC)CC)cc2)c2cccc(OC)c2)C[C@H]1C | 0.894 | 0.899 |

Reference: the supplement of paper PMC9334596
